Reference: paper PMC7862700, “An all-to-all approach to the identification of sequence-specific readers for epigenetic DNA modifications on cytosine”

Experiments:
Assay in all cases: DAPPL (digital affinity profiling via proximity ligation, sequencing); 10 mM Tris-HCl pH 7.5, 50 mM NaCl, 1 mM DTT, 4% glycerol, room temperature, 30 min; GST-TFs on glutathione beads, 16-mer random dsDNA library, 0.1% formaldehyde crosslink after washing; high values mean tight binding
Conditions in all cases: protein: recombinant; tags: N-terminal GST; dsDNA, one strand shown
[1] = target: T1, FLI1 (Homo sapiens, UniProt Q01543 1-452)
T1 sequence: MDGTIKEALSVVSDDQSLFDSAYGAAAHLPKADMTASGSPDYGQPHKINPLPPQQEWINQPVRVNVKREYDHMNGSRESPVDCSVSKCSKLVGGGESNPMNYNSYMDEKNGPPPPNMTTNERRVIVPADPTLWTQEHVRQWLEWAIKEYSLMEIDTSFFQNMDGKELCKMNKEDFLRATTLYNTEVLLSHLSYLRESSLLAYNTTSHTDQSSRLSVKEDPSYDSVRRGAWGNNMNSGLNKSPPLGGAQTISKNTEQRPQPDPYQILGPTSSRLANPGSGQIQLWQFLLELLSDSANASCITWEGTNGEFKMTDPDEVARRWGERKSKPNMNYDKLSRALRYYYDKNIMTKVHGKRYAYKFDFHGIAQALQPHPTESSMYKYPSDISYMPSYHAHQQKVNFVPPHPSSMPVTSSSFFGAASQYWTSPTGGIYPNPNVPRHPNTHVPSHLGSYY
How it was run: (§1)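 Yeast served to express human transcription factors as GST fusions, which were then captured on glutathione beads and labelled with DNA barcodes. Pooled with a tag-only sample, they were incubated with 200 nmole of a 16-mer random double-stranded DNA library for 30 min at room temperature in Tris/NaCl/DTT/glycerol buffer, washed, crosslinked with 0.1% formaldehyde, ligated by proximity, amplified by PCR and sequenced. Dividing each hexamer's read frequency for a factor by its frequency for the tag-only sample gives the binding signal.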

[2] = target: T2, ELK1 (Homo sapiens, UniProt P19419 1-428)
T2 sequence: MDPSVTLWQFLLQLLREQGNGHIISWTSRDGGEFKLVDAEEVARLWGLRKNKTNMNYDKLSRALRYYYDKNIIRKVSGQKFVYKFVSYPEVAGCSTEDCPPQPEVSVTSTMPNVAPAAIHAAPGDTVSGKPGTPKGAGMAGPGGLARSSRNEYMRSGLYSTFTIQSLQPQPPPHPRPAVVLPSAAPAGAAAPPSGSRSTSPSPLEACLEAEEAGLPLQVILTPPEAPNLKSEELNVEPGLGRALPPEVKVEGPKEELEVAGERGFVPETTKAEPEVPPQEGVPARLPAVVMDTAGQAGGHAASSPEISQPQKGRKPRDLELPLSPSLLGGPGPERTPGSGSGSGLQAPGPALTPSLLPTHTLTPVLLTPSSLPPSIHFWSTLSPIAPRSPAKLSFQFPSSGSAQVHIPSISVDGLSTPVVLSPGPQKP
How it was run: as §1

[3] = target: T3, GABPA (Homo sapiens, UniProt Q06546 1-454)
T3 sequence: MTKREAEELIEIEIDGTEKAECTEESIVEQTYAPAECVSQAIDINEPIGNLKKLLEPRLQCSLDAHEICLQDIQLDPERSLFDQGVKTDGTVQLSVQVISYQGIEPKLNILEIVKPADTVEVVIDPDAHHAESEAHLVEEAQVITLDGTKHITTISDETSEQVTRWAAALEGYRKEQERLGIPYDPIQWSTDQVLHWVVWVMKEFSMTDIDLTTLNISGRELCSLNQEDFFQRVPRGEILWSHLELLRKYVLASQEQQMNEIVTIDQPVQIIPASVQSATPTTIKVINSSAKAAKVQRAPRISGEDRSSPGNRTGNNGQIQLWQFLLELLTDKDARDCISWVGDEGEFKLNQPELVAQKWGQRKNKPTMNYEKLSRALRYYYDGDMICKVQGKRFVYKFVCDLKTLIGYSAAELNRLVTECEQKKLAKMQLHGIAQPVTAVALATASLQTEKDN
How it was run: as §1

[4] = target: T4, ERG (Homo sapiens, UniProt P11308 1-479)
T4 sequence: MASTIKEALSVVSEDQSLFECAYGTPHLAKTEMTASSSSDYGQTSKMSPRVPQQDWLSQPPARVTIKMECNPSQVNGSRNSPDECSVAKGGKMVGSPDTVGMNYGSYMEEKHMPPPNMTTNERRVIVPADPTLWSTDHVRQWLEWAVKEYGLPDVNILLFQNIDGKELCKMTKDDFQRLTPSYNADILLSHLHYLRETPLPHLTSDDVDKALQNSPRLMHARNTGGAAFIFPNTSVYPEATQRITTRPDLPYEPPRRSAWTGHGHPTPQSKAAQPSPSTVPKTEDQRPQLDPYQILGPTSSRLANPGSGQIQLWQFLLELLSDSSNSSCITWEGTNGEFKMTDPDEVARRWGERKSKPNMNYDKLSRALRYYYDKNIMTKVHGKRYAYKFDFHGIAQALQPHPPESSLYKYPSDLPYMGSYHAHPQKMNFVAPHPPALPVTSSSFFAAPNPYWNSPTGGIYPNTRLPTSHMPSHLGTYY
How it was run: as §1

[5] = target: ELF1 (Homo sapiens, UniProt P32519 1-619)
Chain of ELF1 (P32519 whole entry): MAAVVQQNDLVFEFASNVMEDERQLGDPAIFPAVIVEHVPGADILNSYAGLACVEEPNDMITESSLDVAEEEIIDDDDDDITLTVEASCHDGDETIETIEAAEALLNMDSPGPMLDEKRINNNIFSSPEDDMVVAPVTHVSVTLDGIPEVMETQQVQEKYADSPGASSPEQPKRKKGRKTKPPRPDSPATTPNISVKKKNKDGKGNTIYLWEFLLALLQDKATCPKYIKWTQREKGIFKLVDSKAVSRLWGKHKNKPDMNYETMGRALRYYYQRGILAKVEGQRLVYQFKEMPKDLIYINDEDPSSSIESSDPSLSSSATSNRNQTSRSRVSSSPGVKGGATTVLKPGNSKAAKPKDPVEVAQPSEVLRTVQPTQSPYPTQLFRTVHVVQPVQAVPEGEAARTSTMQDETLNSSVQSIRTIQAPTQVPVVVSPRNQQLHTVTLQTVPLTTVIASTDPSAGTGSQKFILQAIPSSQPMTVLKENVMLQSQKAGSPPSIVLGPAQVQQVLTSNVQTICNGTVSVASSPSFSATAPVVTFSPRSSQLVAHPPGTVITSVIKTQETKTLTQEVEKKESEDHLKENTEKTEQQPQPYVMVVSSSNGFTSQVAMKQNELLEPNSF
How it was run: as §1

[6] = target: SPI1 (Homo sapiens, UniProt P17947 1-270)
How it was run: as §1

[7] = target: SPIB (Homo sapiens, UniProt Q01892 1-262)
Chain of SPIB (Q01892 whole entry): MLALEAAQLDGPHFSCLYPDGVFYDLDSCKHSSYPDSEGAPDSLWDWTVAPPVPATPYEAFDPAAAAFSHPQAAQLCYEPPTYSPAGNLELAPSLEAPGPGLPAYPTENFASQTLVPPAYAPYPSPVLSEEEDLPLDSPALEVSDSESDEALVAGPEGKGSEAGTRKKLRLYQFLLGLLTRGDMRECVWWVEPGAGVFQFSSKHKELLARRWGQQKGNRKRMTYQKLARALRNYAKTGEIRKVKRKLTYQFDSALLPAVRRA
How it was run: as §1

[8] = target: ELF4 (Homo sapiens, UniProt Q99607 1-663)
Chain of ELF4 (Q99607 whole entry): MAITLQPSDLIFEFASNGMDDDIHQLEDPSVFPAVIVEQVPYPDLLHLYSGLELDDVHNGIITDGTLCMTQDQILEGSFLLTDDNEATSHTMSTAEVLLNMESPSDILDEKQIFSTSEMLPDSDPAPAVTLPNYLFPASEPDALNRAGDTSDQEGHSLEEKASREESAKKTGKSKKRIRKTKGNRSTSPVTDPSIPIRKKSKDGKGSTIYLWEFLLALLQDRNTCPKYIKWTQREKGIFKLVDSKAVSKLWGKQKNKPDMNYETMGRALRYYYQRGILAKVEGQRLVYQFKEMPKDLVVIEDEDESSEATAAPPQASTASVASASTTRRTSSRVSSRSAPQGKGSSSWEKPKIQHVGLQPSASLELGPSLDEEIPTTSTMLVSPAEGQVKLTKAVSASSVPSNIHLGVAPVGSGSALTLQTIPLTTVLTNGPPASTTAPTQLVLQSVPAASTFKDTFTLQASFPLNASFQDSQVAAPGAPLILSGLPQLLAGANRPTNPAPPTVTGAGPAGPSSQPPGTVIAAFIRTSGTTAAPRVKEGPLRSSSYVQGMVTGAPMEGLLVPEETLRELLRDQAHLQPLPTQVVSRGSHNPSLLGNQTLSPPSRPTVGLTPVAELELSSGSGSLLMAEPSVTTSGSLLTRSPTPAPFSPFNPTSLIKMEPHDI
How it was run: as §1

[9] = target: T5, ETV2 (Homo sapiens, UniProt O00321 1-342)
T5 sequence: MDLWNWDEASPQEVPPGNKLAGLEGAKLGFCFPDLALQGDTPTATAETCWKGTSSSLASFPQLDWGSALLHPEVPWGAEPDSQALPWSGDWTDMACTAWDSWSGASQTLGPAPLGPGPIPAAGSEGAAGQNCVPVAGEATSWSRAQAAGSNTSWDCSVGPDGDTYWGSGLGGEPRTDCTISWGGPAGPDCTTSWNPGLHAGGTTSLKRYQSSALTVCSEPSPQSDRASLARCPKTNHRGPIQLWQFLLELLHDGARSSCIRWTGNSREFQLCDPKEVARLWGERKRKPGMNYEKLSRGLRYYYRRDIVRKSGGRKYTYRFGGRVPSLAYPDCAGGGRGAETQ
How it was run: as §1

[10] = target: T6, ELF3 (Homo sapiens, UniProt P78545 1-371)
T6 sequence: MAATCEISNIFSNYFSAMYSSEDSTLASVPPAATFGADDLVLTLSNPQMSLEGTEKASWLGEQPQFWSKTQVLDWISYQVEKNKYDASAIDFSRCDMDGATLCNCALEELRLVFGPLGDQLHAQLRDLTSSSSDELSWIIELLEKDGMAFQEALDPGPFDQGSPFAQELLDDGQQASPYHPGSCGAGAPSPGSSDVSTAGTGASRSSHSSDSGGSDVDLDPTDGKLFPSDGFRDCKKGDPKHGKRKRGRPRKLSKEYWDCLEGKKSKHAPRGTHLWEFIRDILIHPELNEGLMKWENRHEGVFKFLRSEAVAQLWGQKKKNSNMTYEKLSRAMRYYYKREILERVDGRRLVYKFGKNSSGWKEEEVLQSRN
How it was run: as §1

[11] = target: ETV1 (Homo sapiens, UniProt P50549 1-477)
Chain of ETV1 (P50549 whole entry): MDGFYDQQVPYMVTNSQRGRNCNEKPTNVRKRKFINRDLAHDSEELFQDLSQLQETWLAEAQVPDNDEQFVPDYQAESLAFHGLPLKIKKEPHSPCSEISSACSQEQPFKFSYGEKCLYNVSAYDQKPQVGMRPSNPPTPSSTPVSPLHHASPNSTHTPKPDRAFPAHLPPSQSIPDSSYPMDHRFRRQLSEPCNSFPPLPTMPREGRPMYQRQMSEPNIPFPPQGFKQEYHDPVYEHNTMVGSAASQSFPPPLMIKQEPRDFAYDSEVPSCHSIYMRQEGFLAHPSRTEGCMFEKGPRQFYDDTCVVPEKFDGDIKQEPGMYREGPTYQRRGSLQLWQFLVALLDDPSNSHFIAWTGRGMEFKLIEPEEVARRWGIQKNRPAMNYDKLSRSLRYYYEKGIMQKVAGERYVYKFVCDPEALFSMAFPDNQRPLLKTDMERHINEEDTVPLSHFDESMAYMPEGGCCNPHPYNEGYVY
How it was run: as §1

[12] = target: T7, ETV3L (Homo sapiens, UniProt Q6ZN32 1-361)
T7 sequence: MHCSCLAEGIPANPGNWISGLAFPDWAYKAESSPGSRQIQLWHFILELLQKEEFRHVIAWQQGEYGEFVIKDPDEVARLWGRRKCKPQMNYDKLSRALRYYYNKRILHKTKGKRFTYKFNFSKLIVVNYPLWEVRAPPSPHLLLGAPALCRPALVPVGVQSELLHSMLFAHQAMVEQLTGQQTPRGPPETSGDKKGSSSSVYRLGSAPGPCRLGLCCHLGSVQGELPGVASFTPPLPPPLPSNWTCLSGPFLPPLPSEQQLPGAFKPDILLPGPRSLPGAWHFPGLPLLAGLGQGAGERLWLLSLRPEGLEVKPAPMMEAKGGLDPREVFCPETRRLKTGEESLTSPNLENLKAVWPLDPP
How it was run: as §1

[13] = target: T8, ETV7 (Homo sapiens, UniProt Q9Y603 1-341)
T8 sequence: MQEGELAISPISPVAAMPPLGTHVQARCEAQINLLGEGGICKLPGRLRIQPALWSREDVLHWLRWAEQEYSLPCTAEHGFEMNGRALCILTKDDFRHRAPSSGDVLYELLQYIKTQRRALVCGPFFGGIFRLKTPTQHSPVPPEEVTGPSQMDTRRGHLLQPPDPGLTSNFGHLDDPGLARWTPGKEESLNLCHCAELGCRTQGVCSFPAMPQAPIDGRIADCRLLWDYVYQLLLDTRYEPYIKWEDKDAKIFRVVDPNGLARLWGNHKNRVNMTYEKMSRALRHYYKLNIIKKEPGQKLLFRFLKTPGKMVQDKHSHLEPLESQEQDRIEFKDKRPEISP
How it was run: as §1

[14] = target: T9, ETV3 (Homo sapiens, UniProt P41162-2 1-143)
T9 sequence: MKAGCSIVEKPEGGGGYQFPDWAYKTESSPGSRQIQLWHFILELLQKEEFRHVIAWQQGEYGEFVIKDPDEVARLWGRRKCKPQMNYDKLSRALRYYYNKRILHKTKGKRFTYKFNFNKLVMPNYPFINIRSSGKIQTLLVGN
How it was run: as §1

[15] = target: ETV6 (Homo sapiens, UniProt P41212 1-452)
Chain of ETV6 (P41212 whole entry): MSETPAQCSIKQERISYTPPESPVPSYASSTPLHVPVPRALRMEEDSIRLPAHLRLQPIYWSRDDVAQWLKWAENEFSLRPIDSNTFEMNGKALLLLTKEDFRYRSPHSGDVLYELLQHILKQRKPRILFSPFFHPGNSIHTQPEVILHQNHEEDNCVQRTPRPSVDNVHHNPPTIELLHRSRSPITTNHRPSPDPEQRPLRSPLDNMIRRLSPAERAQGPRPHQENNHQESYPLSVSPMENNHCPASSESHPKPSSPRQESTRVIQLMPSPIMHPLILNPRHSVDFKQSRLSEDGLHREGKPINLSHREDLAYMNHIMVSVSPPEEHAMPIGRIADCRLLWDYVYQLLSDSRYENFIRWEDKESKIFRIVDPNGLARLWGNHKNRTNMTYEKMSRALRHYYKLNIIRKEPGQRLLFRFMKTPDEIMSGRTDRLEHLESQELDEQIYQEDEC
How it was run: as §1

Sequence: TCAGAT
- binding signal [1]: 1.01 fold enrichment (6-mer frequency, TF over GST control)
- binding signal [2]: 1.05 fold enrichment (6-mer frequency, TF over GST control)
- binding signal [3]: 1.03 fold enrichment (6-mer frequency, TF over GST control)
- binding signal [4]: 1.06 fold enrichment (6-mer frequency, TF over GST control)
- binding signal [5]: 1.04 fold enrichment (6-mer frequency, TF over GST control)
- binding signal [6]: 1.08 fold enrichment (6-mer frequency, TF over GST control)
- binding signal [7]: 1.02 fold enrichment (6-mer frequency, TF over GST control)
- binding signal [8]: 1.02 fold enrichment (6-mer frequency, TF over GST control)
- binding signal [9]: 1.08 fold enrichment (6-mer frequency, TF over GST control)
- binding signal [10]: 1.08 fold enrichment (6-mer frequency, TF over GST control)
- binding signal [11]: 1.05 fold enrichment (6-mer frequency, TF over GST control)
- binding signal [12]: 1 fold enrichment (6-mer frequency, TF over GST control)
- binding signal [13]: 1.03 fold enrichment (6-mer frequency, TF over GST control)
- binding signal [14]: 1.02 fold enrichment (6-mer frequency, TF over GST control)
- binding signal [15]: 1.08 fold enrichment (6-mer frequency, TF over GST control)
